This note sets out measurements from PubChem BioAssay (NCATS).

The assay in a line: qHTS assay for small molecule activators of the human pregnane X receptor (PXR) signaling pathway (AID 720659). On the technique in general: qHTS replaces the single test concentration by a dilution series.

Activity calls are given as the source filed them. No rule for the calls is given here.

In the case of `CC(=O)O[C@@H]1CC(C)=C2[C@H]1[C@H](C)CC[C@H]2/C=C(\C)C(=O)O`, the result was inactive. In the case of `Cc1ccc(N)cc1O` it was “inactive”.
